Consider 9 molecules from PubChem BioAssay (NCATS).

Test [1] has as its target Cytochrome P450 1A2 (Homo sapiens) (UniProt P05177). In words: p450-cyp1a2 (AID 410; calls by dose curve; further: potency means the concentration at half of the fitted maximal effect). The method in brief: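 Luminescent demethylation readout: Luciferin-ME (100uM, equal to Km) turned over by 20nM CYP1A2 for 60 min at room temperature after NADPH regeneration addition, following 10 min compound preincubation. Normalization used 57 uM furafylline as full inhibition.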
For test [2], the target named is Glucocorticoid receptor (Homo sapiens) (UniProt P04150). In words: GR-GFP Redistribution (AID 450;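 active means compounds whose dose series gives a full or clear partial fitted curve of increased nuclear translocation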; further: potency means the concentration at half of the fitted maximal effect).
Test [3] shares this target. Briefly: GR-EFC Redistribution (AID 451; calls by dose curve; further: potency means the concentration at half of the fitted maximal effect). To be noted: CHO-K1 GR-EFC translocation, beta-gal luminescence, 2 h. In a few lines: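 CHO-K1 cells expressing nuclear EA and GR-ED fragments of b-gal; compounds titrated up to 46 uM final, 2 h at 37 C. GR nuclear translocation read as complemented b-gal luminescence after 1 h RT detection.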
The target of test [4] is Mitogen-activated protein kinase 10 (Mus musculus) (UniProt Q61831). In words: JNK3 AlphaScreen Assay (AID 530; active means well fitted curve in either direction with a large enough effect, not every such curve was filed as active;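 further: kinase came from lysate of stimulated human HepG2 cells; signal reports phosphorylation of biotinylated GST-cJun 1-79 at Ser73 with 10 µM ATP; series mostly up to about 57 µM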). The method in brief:
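Activity was read by AlphaScreen after JNK3-containing HepG2 lysate (cytokine pre-activated) phosphorylated biotinylated GST-cJun with 10 uM ATP at room temperature. Phospho-Ser73 cJun antibody with Protein-A acceptor beads provided detection.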
A general note: In Alpha technology, singlet oxygen from a donor bead excites a nearby acceptor bead.

In test [5] the target is 3',5'-cyclic-AMP phosphodiesterase 4B (Homo sapiens) (UniProt Q07343). Briefly: qHTS Assay for Inhibitors of PDE-IV (AID 607; active means well fitted activation curve with a large enough effect in the main read-out, with a control signal flat, not every such curve was filed as active). The method in brief: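 ACTOne HEK293 cells carry a modified cAMP-gated CNG channel and express endogenous PDE4; plated 1000 cells/well, compounds up to 22.9 uM final. Membrane-potential dye fluorescence (ex 535/em 590) was read; parental cells received 10 uM forskolin + 100 uM RO 20-1724.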

The target in test [6] is Cytochrome P450 2C9 (Homo sapiens) (UniProt P11712). In words: qHTS Assay for Inhibitors and Substrates of Cytochrome P450 2C9 (AID 883). Further: nearly all actives have a fitted effect of over 60% in size. Further: potency means the concentration at half of the fitted maximal effect. In a few lines:
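10nM CYP2C9 + 100uM Luciferin-H (=KM), 25mM KPO4; cpd 10 min 37C; NADPH regen, 60 min 37C; stop/detect with P450 Glo-Buffer 20 min; luminescence. Norm. to 57uM sulphaphenazole as full inhibition.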

The target of test [7] is Cytochrome P450 2D6 (Homo sapiens) (UniProt P10635). Briefly: qHTS Assay for Inhibitors and Substrates of Cytochrome P450 2D6 (AID 891). Further: nearly all actives have a fitted effect of over 60% in size. Further: potency means the concentration at half of the fitted maximal effect. In a few lines:
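Luminescent read-out of luciferin formed by 5 nM human CYP2D6 demethylating 30 uM Luciferin-ME EGE (Km level) over 60 min at room temperature after NADPH regeneration addition. Data normalized to full inhibition by 1.43 uM quinidine.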
On the technique in general: In qHTS, concentration-response curves come from the screen itself.

Test [8] deals with Cytochrome P450 2C19 (Homo sapiens) (UniProt P33261). In words: qHTS Assay for Inhibitors and Substrates of Cytochrome P450 2C19 (AID 899). Further: nearly all actives have a fitted effect of over 60% in size. Further: potency means the concentration at half of the fitted maximal effect. The method in brief:
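Luminescent read-out of luciferin formed from Luciferin-H EGE (10uM, equal to KM). Enzyme 5nM in 50mM KPO4; compound added, 10 min at 37C, then NADPH regenerating system for 60 min at 37C. Full inhibition defined by 57uM ketoconazole.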

In test [9] the target is Cytochrome P450 3A4 (Homo sapiens) (UniProt P08684). In words: qHTS Assay for Activators of Cytochrome P450 3A4 (AID 885). Further: nearly all actives have a fitted effect of over 65% in size. In a few lines: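 CYP3A4 activity: Luciferin-PPXE O-dealkylation, 25uM substrate, 200mM KPO4, RT throughout. Read-out is luciferase luminescence; higher values reflect activation.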
Test [10] has as its target DNA dC->dU-editing enzyme APOBEC-3G (Homo sapiens) (UniProt Q9HC16). Briefly: qHTS for inhibitors of Vif-A3G interactions: Validation (AID 588379). In a few lines: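 Yellow fluorescence (Ex 488, Em 500-530) of Vif-coexpressing HeLa A3G-eYFP cells, scanned by Acumen cytometer, reports blocked A3G degradation. Cells plated at 700/well overnight at 37 deg C before compound addition, then a further overnight compound incubation at 37 deg C.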

Test [11] addresses Cytochrome P450 3A4 (Homo sapiens) (UniProt P08684). Briefly: qHTS Assay for Inhibitors and Substrates of Cytochrome P450 3A4 (AID 884). Further: potency means the concentration at half of the fitted maximal effect; nearly all actives have a fitted effect of over 50% in size. The method in brief:
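Luminescent readout of luciferin produced by CYP3A4 (20 nM) dealkylation of Luciferin-PPXE, 25 uM (its KM). NADPH-driven reaction ran 60 min at RT after 10 min compound preincubation; data scaled to 57 uM ketoconazole as 100% inhibition.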

Test [12] deals with Ubiquitin carboxyl-terminal hydrolase 1 (Homo sapiens) (UniProt O94782). Briefly: Inhibitors of USP1/UAF1: Pilot qHTS (AID 504865).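 Further: rhodamine fluorescence freed from ubiquitin-rhodamine substrate followed over time; top concentration of the series differs between compounds; nearly all actives have a fitted effect of over 35% in size.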 The method in brief: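 Deubiquitinase activity followed as kinetic rhodamine fluorescence release from 150 nM Ub-Rho. 1 nM USP1/UAF1 with compound, after 15 min room-temperature preincubation, in HEPES pH 7.8 buffer containing TCEP, EDTA, BSA and Tween-20.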

A number with no mark means an inactive call. Inconclusive results are not listed. Calls of active or inactive are those of the source. Unless noted, the call rests on the fitted dose curve; in most records, active means well fitted curve in the direction sought with a large enough effect; inconclusive means small, poorly fitted or top-dose-only effect, or another doubt; inactive means no such curve, though single readings can be large; an effect the other way counts as inactive or inconclusive.

DNA dC->dU-editing enzyme APOBEC-3G (Homo sapiens), sequence (Q9HC16 whole entry, looked up): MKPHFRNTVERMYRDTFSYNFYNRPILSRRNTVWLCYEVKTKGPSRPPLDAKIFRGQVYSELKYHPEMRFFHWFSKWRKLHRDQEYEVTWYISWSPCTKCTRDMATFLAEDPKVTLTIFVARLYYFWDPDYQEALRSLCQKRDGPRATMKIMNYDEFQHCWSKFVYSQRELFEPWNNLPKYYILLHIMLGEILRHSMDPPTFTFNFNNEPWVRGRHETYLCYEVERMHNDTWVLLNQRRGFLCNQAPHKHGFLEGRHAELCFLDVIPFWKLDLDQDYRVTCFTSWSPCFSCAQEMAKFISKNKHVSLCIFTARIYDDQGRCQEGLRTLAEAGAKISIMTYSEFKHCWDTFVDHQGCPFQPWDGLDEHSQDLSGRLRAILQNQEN
Glucocorticoid receptor (Homo sapiens), sequence (P04150 whole entry, looked up, the tested form may be a part): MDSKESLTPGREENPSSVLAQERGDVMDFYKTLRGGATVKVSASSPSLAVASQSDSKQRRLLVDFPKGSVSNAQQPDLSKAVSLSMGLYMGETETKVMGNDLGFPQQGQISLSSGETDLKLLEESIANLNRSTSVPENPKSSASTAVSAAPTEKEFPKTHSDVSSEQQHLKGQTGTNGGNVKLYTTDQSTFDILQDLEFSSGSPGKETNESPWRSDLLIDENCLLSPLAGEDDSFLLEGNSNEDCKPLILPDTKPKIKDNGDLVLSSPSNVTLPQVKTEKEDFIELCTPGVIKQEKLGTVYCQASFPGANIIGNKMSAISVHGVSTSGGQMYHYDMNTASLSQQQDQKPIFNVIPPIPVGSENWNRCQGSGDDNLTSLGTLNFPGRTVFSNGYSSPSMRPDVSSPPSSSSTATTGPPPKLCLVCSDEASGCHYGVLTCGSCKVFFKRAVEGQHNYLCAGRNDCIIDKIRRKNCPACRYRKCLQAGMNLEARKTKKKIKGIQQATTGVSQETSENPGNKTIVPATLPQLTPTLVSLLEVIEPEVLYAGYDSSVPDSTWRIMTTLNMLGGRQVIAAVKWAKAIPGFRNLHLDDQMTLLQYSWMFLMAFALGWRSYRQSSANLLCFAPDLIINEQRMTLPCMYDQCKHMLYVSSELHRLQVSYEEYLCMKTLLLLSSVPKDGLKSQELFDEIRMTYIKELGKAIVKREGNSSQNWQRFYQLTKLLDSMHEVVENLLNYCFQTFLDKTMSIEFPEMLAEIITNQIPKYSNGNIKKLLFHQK
Cytochrome P450 2C19 (Homo sapiens), sequence (P33261 whole entry, looked up): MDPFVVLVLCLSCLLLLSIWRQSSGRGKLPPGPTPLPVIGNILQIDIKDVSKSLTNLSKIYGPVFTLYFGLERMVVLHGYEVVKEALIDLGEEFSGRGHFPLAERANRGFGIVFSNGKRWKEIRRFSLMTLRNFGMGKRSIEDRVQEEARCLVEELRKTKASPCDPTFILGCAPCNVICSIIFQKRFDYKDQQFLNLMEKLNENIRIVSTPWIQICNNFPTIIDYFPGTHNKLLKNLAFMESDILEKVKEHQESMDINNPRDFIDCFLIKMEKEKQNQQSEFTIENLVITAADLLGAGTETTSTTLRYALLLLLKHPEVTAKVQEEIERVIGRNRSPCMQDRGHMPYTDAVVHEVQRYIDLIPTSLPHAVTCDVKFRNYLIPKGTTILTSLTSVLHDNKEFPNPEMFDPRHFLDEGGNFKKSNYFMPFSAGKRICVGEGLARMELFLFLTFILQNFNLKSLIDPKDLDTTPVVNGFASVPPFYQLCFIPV
Cytochrome P450 2D6 (Homo sapiens), sequence (P10635 whole entry, looked up): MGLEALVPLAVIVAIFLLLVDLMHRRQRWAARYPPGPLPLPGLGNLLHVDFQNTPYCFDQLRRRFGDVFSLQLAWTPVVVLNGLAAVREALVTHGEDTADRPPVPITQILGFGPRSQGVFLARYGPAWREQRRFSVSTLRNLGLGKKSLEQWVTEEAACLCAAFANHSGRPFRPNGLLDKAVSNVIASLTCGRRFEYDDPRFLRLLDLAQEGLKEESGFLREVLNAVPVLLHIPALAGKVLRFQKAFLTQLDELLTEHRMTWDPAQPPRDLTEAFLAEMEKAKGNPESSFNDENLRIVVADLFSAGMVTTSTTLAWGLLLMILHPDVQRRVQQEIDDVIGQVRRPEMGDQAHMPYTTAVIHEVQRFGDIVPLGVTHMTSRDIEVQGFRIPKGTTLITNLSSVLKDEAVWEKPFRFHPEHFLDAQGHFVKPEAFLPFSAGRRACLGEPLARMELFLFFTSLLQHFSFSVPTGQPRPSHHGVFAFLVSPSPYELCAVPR
Cytochrome P450 1A2 (Homo sapiens), sequence (P05177 whole entry, looked up): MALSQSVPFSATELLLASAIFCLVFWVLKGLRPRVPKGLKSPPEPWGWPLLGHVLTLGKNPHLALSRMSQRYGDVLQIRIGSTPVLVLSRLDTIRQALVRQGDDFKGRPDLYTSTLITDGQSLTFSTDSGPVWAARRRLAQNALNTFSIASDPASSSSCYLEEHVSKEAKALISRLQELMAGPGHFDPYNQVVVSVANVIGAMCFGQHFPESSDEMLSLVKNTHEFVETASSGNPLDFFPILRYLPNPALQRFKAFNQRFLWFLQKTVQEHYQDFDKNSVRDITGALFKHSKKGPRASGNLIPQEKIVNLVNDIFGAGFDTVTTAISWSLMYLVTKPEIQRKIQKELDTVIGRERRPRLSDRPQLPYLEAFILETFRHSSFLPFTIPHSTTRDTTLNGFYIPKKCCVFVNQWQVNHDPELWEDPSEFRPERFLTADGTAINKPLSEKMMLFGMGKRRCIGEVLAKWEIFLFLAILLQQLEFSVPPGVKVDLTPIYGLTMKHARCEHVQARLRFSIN
Cytochrome P450 3A4 (Homo sapiens), sequence (P08684 whole entry, looked up): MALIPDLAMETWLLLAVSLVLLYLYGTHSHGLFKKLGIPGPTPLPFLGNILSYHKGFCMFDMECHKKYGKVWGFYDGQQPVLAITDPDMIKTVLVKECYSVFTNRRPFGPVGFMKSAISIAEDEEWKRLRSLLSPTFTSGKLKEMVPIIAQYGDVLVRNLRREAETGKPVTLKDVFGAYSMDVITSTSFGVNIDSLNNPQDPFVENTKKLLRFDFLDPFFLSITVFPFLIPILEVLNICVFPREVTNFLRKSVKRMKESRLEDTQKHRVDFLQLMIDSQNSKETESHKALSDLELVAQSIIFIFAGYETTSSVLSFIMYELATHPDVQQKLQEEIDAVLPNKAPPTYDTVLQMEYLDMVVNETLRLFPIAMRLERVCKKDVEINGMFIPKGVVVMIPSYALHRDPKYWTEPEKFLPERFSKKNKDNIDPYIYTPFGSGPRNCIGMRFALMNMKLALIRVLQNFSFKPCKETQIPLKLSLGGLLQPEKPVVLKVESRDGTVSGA
Cytochrome P450 2C9 (Homo sapiens), sequence (P11712 whole entry, looked up): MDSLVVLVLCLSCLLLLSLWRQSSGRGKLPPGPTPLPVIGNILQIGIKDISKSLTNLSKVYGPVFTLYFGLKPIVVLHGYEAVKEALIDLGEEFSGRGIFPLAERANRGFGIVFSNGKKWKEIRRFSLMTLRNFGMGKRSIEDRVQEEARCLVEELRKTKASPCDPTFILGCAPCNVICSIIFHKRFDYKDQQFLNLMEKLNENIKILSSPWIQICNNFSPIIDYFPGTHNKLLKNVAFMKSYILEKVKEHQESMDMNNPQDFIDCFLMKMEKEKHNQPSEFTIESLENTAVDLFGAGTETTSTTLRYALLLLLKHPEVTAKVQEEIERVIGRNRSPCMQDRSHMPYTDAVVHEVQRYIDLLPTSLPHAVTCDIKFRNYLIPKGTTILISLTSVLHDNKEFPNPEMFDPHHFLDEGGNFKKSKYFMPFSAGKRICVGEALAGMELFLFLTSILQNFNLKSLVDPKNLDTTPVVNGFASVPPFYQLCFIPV
3',5'-cyclic-AMP phosphodiesterase 4B (Homo sapiens), sequence (Q07343 whole entry, looked up): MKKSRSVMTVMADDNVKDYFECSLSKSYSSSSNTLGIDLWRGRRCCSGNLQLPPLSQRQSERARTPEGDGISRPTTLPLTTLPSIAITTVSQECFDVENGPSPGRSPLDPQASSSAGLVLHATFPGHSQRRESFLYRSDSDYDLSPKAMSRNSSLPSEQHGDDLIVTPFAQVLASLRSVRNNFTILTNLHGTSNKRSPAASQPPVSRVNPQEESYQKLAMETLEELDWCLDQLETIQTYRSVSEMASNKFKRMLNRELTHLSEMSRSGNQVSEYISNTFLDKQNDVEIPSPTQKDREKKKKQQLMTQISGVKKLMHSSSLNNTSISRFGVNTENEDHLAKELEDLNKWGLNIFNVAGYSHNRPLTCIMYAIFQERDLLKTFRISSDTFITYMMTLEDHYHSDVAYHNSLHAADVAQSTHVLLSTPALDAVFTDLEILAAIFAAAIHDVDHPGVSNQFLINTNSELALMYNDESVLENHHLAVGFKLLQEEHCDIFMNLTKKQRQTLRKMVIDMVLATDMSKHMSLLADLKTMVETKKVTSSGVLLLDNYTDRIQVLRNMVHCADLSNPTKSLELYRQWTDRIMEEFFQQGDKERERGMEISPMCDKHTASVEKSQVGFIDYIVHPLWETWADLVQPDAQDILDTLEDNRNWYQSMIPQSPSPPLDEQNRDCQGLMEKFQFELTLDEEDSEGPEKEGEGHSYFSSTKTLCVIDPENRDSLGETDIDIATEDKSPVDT

With `OC[C@@H]1O[C@@H](n2cnc3c(NCc4ccco4)ncnc32)[C@H](O)[C@H]1O`, the Potency result in test [1], in [4], in test [5], in test [6], in [7] and in test [8] was “inactive” throughout. Besides, the Potency in [2] and in test [3] was more than 46 µM in each case.
With `COc1cc2ccc(=O)oc2c(O)c1OCC=C(C)C`, the Potency is 1.58 µM (active) in test [1], more than 46 µM in test [2], more than 46 µM in [3] and 10 µM (active) in test [8]. Besides, the Potency entry in test [4], in test [5] and in [9] was “inactive” each time. Besides, the call in test [10] was inactive.
For `COc1cc(C(=O)O[C@@H]2CC(C)=CC[C@@]3(C)CC[C@](O)(C(C)C)[C@H]23)ccc1O`, the Potency in [1] is 15.8 µM (active); in test [2] it was more than 46 µM; in test [3], more than 46 µM; in test [6], 15.8 µM (active). Also, the Potency result in test [4] and in test [5] was “inactive” in each case.
Take `O=c1cc(-c2ccccc2O)oc2c1ccc1ccccc12`: the Potency in test [1] is 0.501 µM (active); in test [2], more than 46 µM; in test [3], more than 46 µM. Also, the Potency result in test [4], in test [5], in test [6], in test [9] and in [7] was “inactive” in each case. In test [10], the molecule was called inactive.
As to `CCCc1c(OCCCOc2ccc(OCC(=O)O)cc2)ccc(CC=O)c1O`, the Potency was 31.6 µM (active) in test [1], more than 46 µM in test [2] and more than 46 µM in [3]. For the same molecule, the Potency result in [4] and in test [5] was “inactive” throughout. Besides, in [10], the call was inactive.
For `Cc1ccc(C[C@H](Cc2nc3ccccc3[nH]2)c2nc3ccccc3[nH]2)cc1`, the Potency was 3.98 µM (active) in test [1]; more than 46 µM in [2]; more than 46 µM in [3]; 12.6 µM (active) in [6]; 0.0794 µM (active) in test [7]; 5.01 µM (active) in test [8]. Moreover, the Potency result in [4] and in test [5] was “inactive” in each case.
As for `O=c1cc(-c2ccc(O)cc2O)oc2ccccc12`, the Potency in test [1] is 1.26 µM (active); in test [2], more than 46 µM; in test [3], more than 46 µM; in test [6], 5.01 µM (active); in test [11], 3.16 µM (active). Also, the Potency entry in [4], in [5], in test [9] and in test [7] was “inactive” each time. Further, the outcome in test [10] was inactive.
Regarding `COc1ccc(-c2cc(=O)c3ccc(O)cc3o2)cc1`, the Potency in [1] is 0.158 µM (active); in [2], more than 46 µM; in test [3], more than 46 µM; in test [11], 7.94 µM (active); in [8], 3.16 µM (active). Moreover, the Potency result in test [4], in [9] and in [7] was “inactive” throughout. Moreover, the molecule was classed as inactive in test [10].
With `O[C@@H]1[C@@H]2c3cc4c(cc3CN3CCC(=C[C@@H]1O)[C@H]23)OCO4`, the Potency in test [1] was 15.8 µM (active); in test [2], more than 20.6 µM; in [3], more than 20.6 µM. The Potency result in test [4], in [5] and in test [12] was “inactive” in each case.
